Measurements from PubChem BioAssay (EPA / NIEHS).
Where “and” joins values, the source holds several entries; their conditions need not be identical. Equal values may be shown once. Inconclusive results are not listed. Calls of active or inactive are those of the source. The calls were made as follows, unless noted: active = hit-call score of the fitted dose curve at least 0.9, where 1 is the maximum; inactive = score below 0.9.

Assays:
[1] = UKN2_HCS_IMR90_cell_viability: Viability Assessment in the University of Konstanz (UKN) Leist Lab Neural Crest Cell Migration Assay in human induced IMR90 Pluripotent Stem Cells (UKN2) (AID 2284233);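 also: viability of neural crest cells differentiated from IMR90 iPSC measured by calcein-AM fluorescence imaging; cells exposed to compound for 24 h after a 24 h migration phase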
Summary of the method: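 cMINC format, iPSC-derived neural crest (IMR90); 24 h migration (EGF/FGF, N2-S), then 24 h toxicant. Calcein-AM/H-33342 stain 30 min; fluorescence intensity by HCS; DMSO-normalised, bidirectional fitting.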

[2] = CCTE_Mundy_HCI_Cortical_NOG_NeuronCount: CCTE's Neurite Outgrowth Assay in rat cortical cells for Neuron Count, Mundy Lab (AID 2284236; active = hit-call score of the fitted dose curve at least 0.9, where 1 is the maximum;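 also: neurons counted by imaging betaIII-tubulin and Hoechst stained cortical cells; cells exposed to compound for about 48 hours before fixation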)
Summary of the method: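 Read-out: neuron number by high-content imaging of betaIII-tubulin (Alexa Fluor-488) and Hoechst-labelled rat primary cortical cells.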

[3] = CCTE_Mundy_HCI_hNP1_CellTiter: CCTE's Cell Titer-Glo 2 Assay in human neuroprogenitor cells for Viability, Mundy Lab (AID 2284241; active = hit-call score of the fitted dose curve at least 0.9, where 1 is the maximum;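 as to AC50: a hit is a drop in ATP luminescence versus DMSO meaning reduced viability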)
Summary of the method: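 Measures ATP content in human neural progenitors derived from WA09 embryonic cells. Read-out at 26.5 hours after dosing, with DMSO serving as the negative control and baseline.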

[4] = CCTE_Mundy_HCI_Cortical_Synap_Neur_Matur_NeuronCount: CCTE's Synaptogenesis and Neurite Maturation Assay in rat cortical cells for Neuron Count, Mundy Lab (AID 2284242; active = hit-call score of the fitted dose curve at least 0.9, where 1 is the maximum;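 as to AC50: neuron number from Hoechst nuclei and MAP2 staining by high-content imaging; hits reduce neuron count versus DMSO baseline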)
Summary of the method: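 Cortical cells from rat are plated, treated with AraC at DIV 5, and exposed to test chemicals with a media change at DIV 7. At DIV 12 they are fixed and immunostained (MAP2, synaptophysin), and imaged neuron counts are compared against DMSO controls.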

[5] = read-out: Vascular cell adhesion molecule 1 (VCAM1), VCAM1 (gene 7412); assay: BSK_MyoF_VCAM1: BioMAP Diversity Plus: MyoF Assay for Vascular cell adhesion molecule 1 (VCAM1) Biomarker Activity (AID 2284231); conditions: primary human lung fibroblasts
Summary of the method: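 ELISA read-out of VCAM-1 on human lung fibroblasts 24 h after chemical treatment, with positive-direction curve fitting relative to DMSO controls. Parallel cultures were stained with sulforhodamine B for total protein to flag overt cytotoxicity.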

[6] = CCTE_Mundy_HCI_Cortical_NOG_BPCount: CCTE's Neurite Outgrowth Assay in rat cortical cells for Branch Point Count, Mundy Lab (AID 2284237);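 as to AC50: branch points counted about two days after chemical exposure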
Summary of the method: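 Measured 50.33 h after dosing, this morphology endpoint uses rat primary cortical cultures labelled for betaIII-tubulin. Branch points are quantified by high-content imaging, with DMSO as negative control and baseline.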

[7] = read-out: Collagen I, COL1A1 (gene 1277); assay: BSK_MyoF_CollagenI: BioMAP Diversity Plus: MyoF Assay for Collagen I Biomarker Activity (AID 2284238); conditions: primary human lung fibroblasts
Protocol: BSK_MyoF is a cell-based, multiplexed-readout assay that uses lung fibroblasts, […], with measurements taken at 24 hours after chemical dosing in a microplate: 96-well plate.BSK_MyoF_CollagenI is an assay component measured in the BSK_MyoF assay. It measures Collagen I antibody related to regulation of gene expression using ELISA technology.Data from the assay component BSK_MyoF_CollagenI was analyzed at the endpoint, BSK_MyoF_CollagenI, in the positive analysis fitting direction relative to DMSO as the negative control and baseline of activity. Using a type of binding reporter, gain or loss-of-signal activity can be used to understand protein changes. To generalize the intended target to other relatable targets, this assay endpoint is annotated to the 'cell adhesion molecules' intended target family, where the subfamily is 'collagen'.
The levels of cell surface (or secreted, indicated by the prefix "s") biomarker endpoints were measured by ELISA. Overt cytotoxicity to cells in confluent adherent cultures (all systems other than the BT system) was assessed by measuring total protein levels using sulforhodamine B (SRB) staining in parallel cultures at the time of biomarker measurements, indicated as SRB endpoints. For proliferation assays for adherent cell types, individual cell types are cultured at sub-confluence and relative cell numbers quantified by SRB staining at time points optimized for each system (48 h: 3C and CASM3C systems; 72 h: BT and HDF3CGF systems; 96 h: SAg system). SRB was performed by staining cells with 0.1% SRB after fixation with 10% TCA and reading wells at 560 nm.Viability and proliferation of PBMC (T cells) was quantified by Alamar Blue reduction for the SAg and BT systems. For PBMC viability (referred to as PBMC Cytotoxicity within the assay endpoint names), cells were plated (75,000/well in a 96-well plate) and then chemical samples added for 1 h before addition of activators, SEB and TSST-1 (20 ng/mL final concentration each). Cells were incubated for 90 h. Then, Alamar Blue (20 uL/well) (Invitrogen, Cat DAL1100) was added for 6 h, and the plates were read with a fluorescence microplate reader at 546/580 nm (excitation/emission). For PBMC proliferation, cells were plated and activated as above but incubated for only 16 h prior to addition of Alamar Blue. Plates were read after 6 h.

[8] = read-out: Collagen III, COL3A1 (gene 1281); assay: BSK_MyoF_CollagenIII: BioMAP Diversity Plus: MyoF Assay for Collagen III Biomarker Activity (AID 2284239); conditions: primary human lung fibroblasts
Summary of the method: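 ELISA read-out of collagen III from human lung fibroblasts after 24 h of chemical treatment. The DMSO control served as negative control and baseline, with values fitted in the positive direction.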

[9] = TAMU_PeakParms_SingleDonor1434_QT: Texas A&M University (TAMU) 1.5-hr Human Induced Pluripotent Stem Cell (iPSC)-derived Cardiomyocytes Calcium (Ca+2) Flux Assay for Cardiotoxicity: QT (decay-rise ratio) (AID 2284235; active = hit-call score of the fitted dose curve at least 0.9, where 1 is the maximum)
Summary of the method: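 Decay/rise ratio of calcium-flux fluorescence scored after 90 min exposure (37C) of donor 1434 iPSC cardiomyocytes to 0.2–100 uM (0.5% DMSO). Beat-cessation and severe-notch points removed; POD is EC05, a 5% rise over DMSO.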

[10] = TAMU_HCS_1.5hr_SingleDonor1434_Cytotoxicity: Cytotoxicity Assessment using High-content Screening (HCS) Fluorescent Imaging for the Texas A&M University (TAMU) 1.5-hr Human Induced Pluripotent Stem Cell (iPSC)-derived Cardiotoxicity Assay (AID 2284234; active = hit-call score of the fitted dose curve at least 0.9, where 1 is the maximum)
Summary of the method: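 Nuclear counts from Hoechst 33342 imaging define cytotoxicity here, with EC10 (10% cell-count loss relative to DMSO) as point of departure. iPSC cardiomyocytes received 0.2-100 uM test chemical in 0.5% DMSO for 1.5 h at 37 C.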

With `CCOP(=S)(OCC)SCSC(C)(C)C` the outcome [1] was “inactive”, the AC50 [2] was 68.1 µM (active) and the outcome [3] was “inactive”. The AC50 [4] was 9.92 µM (active) and 25.5 µM (active).
For `O=S(=O)(O)C(F)(F)C(F)(F)C(F)(F)C(F)(F)F`, the outcome [5] was “inactive”, the outcome [1] was “inactive” and the outcome [2] was “inactive”. The outcome [6] was “inactive”, the outcome [7] was “inactive” and the outcome [8] was “inactive”. For the same compound, the outcome [3] was “inactive”.
With `COc1ccc(O)c(C(C)(C)C)c1` the outcome [6] was “inactive”, the outcome [3] was “inactive” and the outcome [4] was “inactive”.
With `CO/C=C(/C(=O)OC)c1ccccc1COc1cccc(C(F)(F)F)n1` the AC50 [1] was 50 µM (active), the AC50 [2] was 2.81 µM (active) and the AC50 [6] was 1.28 µM (active). The AC50 [3] was 81.5 µM (active) and the AC50 [4] was 0.935 µM (active).
In the case of `C=CC(N)=O`, the outcome [9] is reported as “inactive”, the outcome [6] is reported as “inactive” and the outcome [3] is reported as “inactive”. For the same compound, the outcome [4] was “inactive”.
For `Oc1c(Cl)c(Cl)c(Cl)c(Cl)c1Cl`, the AC50 [5] was 2.41 µM (active), the AC50 [7] was 2.58 µM (active) and the AC50 [8] was 4.07 µM (active).
In the case of `Sc1ccccc1`, the outcome [5] is reported as “inactive”, the outcome [7] is reported as “inactive” and the outcome [8] is reported as “inactive”.
In the case of `ClC1=C(Cl)[C@]2(Cl)[C@@H]3[C@@H](Cl)[C@H]4O[C@H]4[C@@H]3C1(Cl)C2(Cl)Cl`, the AC50 [2] is reported as 34.2 µM (active), the AC50 [6] is reported as 9.79 µM (active) and the AC50 [3] is reported as 35.9 µM (active). For the same compound, the AC50 [4] was 7.22 µM (active).
For `O=C(O)C(F)(F)C(F)(F)C(F)(F)C(F)(F)C(F)(F)F`, the outcome [5] was “inactive”, the outcome [7] was “inactive” and the outcome [8] was “inactive”.
For `O=C(O)C(F)(F)C(F)(F)C(F)(F)C(F)(F)C(F)(F)C(F)(F)C(F)(F)C(F)(F)C(F)(F)F`, the AC50 [5] was 48.6 µM (active) and 44.7 µM (active), the AC50 [7] was 15.8 µM (active) and 18.9 µM (active) and the AC50 [8] was 26.2 µM (active) and 19.1 µM (active). For the same compound, the outcome [3] was “inactive”.
In the case of `ClC1=C(Cl)[C@]2(Cl)[C@@H]3[C@@H]4C[C@@H]([C@H]5O[C@@H]45)[C@@H]3[C@@]1(Cl)C2(Cl)Cl`, the outcome [10] is reported as “inactive”, the outcome [9] is reported as “inactive” and the AC50 [2] is reported as 21.7 µM (active). The AC50 [4] was 25 µM (active).
In the case of `O=S(=O)(O)C(F)(F)C(F)(F)C(F)(F)C(F)(F)C(F)(F)C(F)(F)F`, the outcome [5] is reported as “inactive”, the outcome [1] is reported as “inactive” and the outcome [2] is reported as “inactive”. The outcome [6] was “inactive”, the outcome [7] was “inactive” and the outcome [8] was “inactive”. For the same compound, the outcome [3] was “inactive”.
With `O=C(O)C(F)(F)C(F)(F)C(F)(F)C(F)(F)C(F)(F)C(F)(F)C(F)(F)C(F)(F)F` the AC50 [5] was 30 µM (active) and 42.6 µM (active), the AC50 [7] was 37.9 µM (active) and 34.1 µM (active) and the AC50 [8] was 46.8 µM (active) and 47.6 µM (active).
With `NS(=O)(=O)C(F)(F)C(F)(F)C(F)(F)C(F)(F)C(F)(F)C(F)(F)C(F)(F)C(F)(F)F` the AC50 [5] was 20.2 µM (active) and 26.5 µM (active), the AC50 [7] was 22.6 µM (active) and the AC50 [8] was 26.2 µM (active) and 28.7 µM (active).
